Results: PubChem BioAssay (EPA / NIEHS)
“And” between values parts separate entries of the source, which are not always exact repeats. Identical values can stand only once. Records with an inconclusive call do not appear. The source holds several records for some structures; these can differ, active in one and inactive in another. The source made the active and inactive calls. How the source made its calls: active means hit-call score of the fitted dose curve at least 0.9, where 1 is the maximum; inconclusive means response in the unintended direction; inactive means score below 0.9.

Legend:
[1] = target: Cellular tumor antigen p53 (Homo sapiens) (UniProt P04637); test: TOX21_p53_BLA_p2_ratio: Tox21 HCT-116 p53 Agonism Beta-lactamase Assay, Ratio, Phase 2 (AID 2283592)
Chain of Cellular tumor antigen p53 (Homo sapiens) (P04637 whole entry, looked up): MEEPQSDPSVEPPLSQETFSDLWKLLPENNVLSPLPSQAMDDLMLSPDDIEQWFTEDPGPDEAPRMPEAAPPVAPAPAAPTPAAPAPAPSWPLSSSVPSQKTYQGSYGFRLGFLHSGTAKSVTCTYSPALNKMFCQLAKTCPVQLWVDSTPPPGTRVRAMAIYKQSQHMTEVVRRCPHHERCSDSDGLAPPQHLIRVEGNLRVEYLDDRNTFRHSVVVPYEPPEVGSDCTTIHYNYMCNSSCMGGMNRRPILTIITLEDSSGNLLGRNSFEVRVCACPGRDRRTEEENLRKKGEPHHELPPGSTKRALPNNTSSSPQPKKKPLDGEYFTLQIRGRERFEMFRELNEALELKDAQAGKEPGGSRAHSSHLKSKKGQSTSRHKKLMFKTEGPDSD
Summary of the method: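 Readout: blue/green (460/530 nm) FRET emission ratio after 2 h CCF4-AM loading at room temperature, excitation 405 nm. HCT116 p53 bla cells, 16 h compound exposure at 37C, 5% CO2; agonist direction fitted against DMSO baseline.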

[2] = TOX21_p53_BLA_p3_viability: Viability Assessment in the Tox21 HCT-116 p53 Agonism Beta-lactamase Assay, Phase 3 (AID 2283593);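 further: cells exposed to compound for 16 h before reading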
Summary of the method: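 HCT-116 cells (4000/well) rested 5 h at 37C, then got DMSO compounds by pin tool (217-fold dilution) for 16 h at 37C, 5% CO2. After the bla read, CellTiter-Glo was added and luminescence read at 30 min, room temperature.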

[3] = target: Cellular tumor antigen p53 (Homo sapiens) (UniProt P04637); test: TOX21_p53_BLA_p3_ratio: Tox21 HCT-116 p53 Agonism Beta-lactamase Assay, Ratio, Phase 3 (AID 2283596)
Summary of the method: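 Cells were seeded at 4000/well, rested 5 h at 37C, then dosed with DMSO compound solutions (217-fold dilution) for 16 h. CCF4-AM substrate was loaded for 2 h at room temperature, and the 460/530 nm emission ratio was fitted for gain of signal versus DMSO.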

[4] = TOX21_p53_BLA_p4_viability: Viability Assessment in the Tox21 HCT-116 p53 Agonism Beta-lactamase Assay, Phase 4 (AID 2283597);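 further: hits lower the luminescence signal meaning cytotoxicity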
Summary of the method: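 ATP content by CellTiter-Glo luminescence, 30 min RT, read after the beta-lactamase ratio step. Cells: HCT116, 4000/well, compound added after 5 h, exposure 16 h at 37C. Signal loss = reduced viability.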

[5] = target: Cellular tumor antigen p53 (Homo sapiens) (UniProt P04637); test: TOX21_p53_BLA_p5_ratio: Tox21 HCT-116 p53 Agonism Beta-lactamase Assay, Ratio, Phase 5 (AID 2283599)
Summary of the method: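 HCT-116 cells carrying a p53-inducible beta-lactamase reporter were seeded at 4000 cells/well and dosed after 5 h with compound in DMSO (217-fold dilution). After 16 h at 37C, CCF4-AM substrate was added for 2 h, and the 460/530 nm emission ratio was scored as gain-of-signal versus DMSO.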

[6] = TOX21_p53_BLA_p5_viability: Viability Assessment in the Tox21 HCT-116 p53 Agonism Beta-lactamase Assay, Phase 5 (AID 2283600)
Summary of the method: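 ATP luminescence (CellTiter-Glo, 30 min, RT) served as the viability read-out, with loss of signal indicating cytotoxicity. Compounds in DMSO were pinned at a 217-fold dilution onto 4000 cells/well and incubated 16 h, 37C.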

[7] = target: Cellular tumor antigen p53 (Homo sapiens) (UniProt P04637); test: TOX21_p53_BLA_p4_ratio: Tox21 HCT-116 p53 Agonism Beta-lactamase Assay, Ratio, Phase 4 (AID 2283601)
Summary of the method: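 HCT116 cells carrying an inducible beta-lactamase reporter were plated at 4000 cells/well, rested 5 h, then exposed to compounds in DMSO (217-fold dilution) for 16 h at 37C. CCF4-AM substrate was loaded 2 h at room temperature; 460/530 nm emission ratio scored gain-of-signal versus DMSO.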

[8] = Tanguay_ZF_120hpf_MORT_legacy: (Legacy) Oregon State University Tanguay Lab 120 Hour Post-fertilization zebrafish Assay for Mortality (AID 2283633);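 on AC50: fitted as increase in binary mortality versus DMSO negative control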
Summary of the method: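 Brightfield scoring of embryo death (binary) at 24 and 120 hpf; static exposure 6–120 hpf, 28C, sealed and foil-covered. Pronase-dechorionated 5D wild-type larvae, single embryo per well. DMSO 0.64% v/v; trimethyltin chloride 5uM positive control.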

[9] = Tanguay_ZF_120hpf_AXIS_legacy: (Legacy) Oregon State University Tanguay Lab 120 Hour Post-fertilization zebrafish Assay for Body Axis Malformation (AID 2283635);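 on AC50: potency for an increased fraction of larvae scored with body axis malformation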
Summary of the method: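 Embryos: 5D wild-type, pronase-dechorionated 4 hpf; static exposure 6–120 hpf, 28C, sealed, dark, 1 embryo/well, 0.64% DMSO. 120 hpf axis malformation scored present/absent; dead embryos excluded. Analysed as gain of signal vs DMSO.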

[10] = Tanguay_ZF_120hpf_EYE_legacy: (Legacy) Oregon State University Tanguay Lab 120 Hour Post-fertilization zebrafish Assay for Eye Malformation (AID 2283636);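 further: binary presence or absence of eye malformation scored by brightfield in 120 hpf larvae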
Summary of the method: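 Static waterborne exposure of dechorionated zebrafish embryos (strain Tropical 5D), 6 to 120 hpf, sealed plates at 28C, 0.64% DMSO vehicle. Eye malformation is scored as a binary endpoint, with gain of signal analysed relative to DMSO.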

[11] = Tanguay_ZF_120hpf_SNOU_legacy: (Legacy) Oregon State University Tanguay Lab 120 Hour Post-fertilization zebrafish Assay for Snout Malformation (AID 2283637)
Summary of the method: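 Dechorionated zebrafish, individually housed from 6 hpf in covered, sealed wells at 28C with 0.64% DMSO vehicle, were examined at 120 hpf for snout malformation. Responses were binary and analysed positive-direction relative to DMSO.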

[12] = Tanguay_ZF_120hpf_JAW_legacy: (Legacy) Oregon State University Tanguay Lab 120 Hour Post-fertilization zebrafish Assay for Jaw Malformation (AID 2283638);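 on AC50: active means more embryos with jaw malformation than DMSO controls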
Summary of the method: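 Binary jaw-malformation calls at 120 hpf by brightfield imaging; DMSO (0.64% v/v) = baseline. Embryos: 5D wild-type, pronase-dechorionated, one per well from 6 hpf, static exposure, 28C, sealed, dark.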

[13] = Tanguay_ZF_120hpf_OTIC_legacy: (Legacy) Oregon State University Tanguay Lab 120 Hour Post-fertilization zebrafish Assay for Otic Vesicle Malformation (AID 2283639)
Summary of the method: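 Statically exposed wild-type 5D zebrafish embryos, kept sealed and dark at 28C through 120 hours post fertilization, were examined by brightfield microscopy for otic vesicle defects. Responses were recorded as present or absent and analysed relative to DMSO.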

[14] = Tanguay_ZF_120hpf_BRAI_legacy: (Legacy) Oregon State University Tanguay Lab 120 Hour Post-fertilization zebrafish Assay for Brain Malformation (AID 2283641)
Summary of the method: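 Read-out: binary brain morphology call at 120 hpf (brightfield), fitted in gain-of-signal direction vs DMSO. Wild-type Tropical 5D embryos, static exposure, 28C, 0.64% DMSO final; 5uM trimethyltin chloride as positive control.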

[15] = Tanguay_ZF_120hpf_SOMI_legacy: (Legacy) Oregon State University Tanguay Lab 120 Hour Post-fertilization zebrafish Assay for Somite Malformation (AID 2283647)
Summary of the method: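 Binary brightfield scoring of somite defects at 120 hpf in 5D wild-type larvae; one dechorionated embryo per well, static exposure from 6 hpf, 28C, sealed and dark. Final DMSO 0.64%; trimethyltin chloride 5uM positive control.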

[16] = Tanguay_ZF_120hpf_CFIN_legacy: (Legacy) Oregon State University Tanguay Lab 120 Hour Post-fertilization zebrafish Assay for Caudal Fin Malformation (AID 2283649)
Summary of the method: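 Dechorionated 5D wild-type zebrafish, static exposure 6–120 hpf, 28C, sealed and dark, 0.64% v/v DMSO final. Binary fin-malformation call at 120 hpf, brightfield; gain of signal vs DMSO baseline.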

[17] = Tanguay_ZF_120hpf_PIG_legacy: (Legacy) Oregon State University Tanguay Lab 120 Hour Post-fertilization zebrafish Assay for Pigmentation Malformation (AID 2283650)
Summary of the method: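 Endpoint is incidence of abnormal pigmentation at 120 hpf in dechorionated 5D zebrafish exposed singly from 6 hpf at 28C, DMSO vehicle at 0.64%. Embryos dying by 24 or 120 hpf are excluded from scoring.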

[18] = Tanguay_ZF_120hpf_PFIN_legacy: (Legacy) Oregon State University Tanguay Lab 120 Hour Post-fertilization zebrafish Assay for Pectoral Fin Malformation (AID 2283648);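 further: each larva judged yes or no for fin defect by brightfield with dead larvae skipped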
Summary of the method: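 Scoring of pectoral fin malformation was binary, made at 120 hpf on larvae exposed statically from 6 hpf after enzymatic chorion removal. Activity was fitted upward relative to DMSO controls at 0.64% (vol/vol).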

[19] = Tanguay_ZF_120hpf_PE_legacy: (Legacy) Oregon State University Tanguay Lab 120 Hour Post-fertilization zebrafish Assay for Pericardial Edema (AID 2283640)
Summary of the method: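 Static waterborne exposure, 5D wild-type embryos, 28C, to 120 hpf; final DMSO 0.64% (vol/vol). Binary PE call at 120 hpf by brightfield; fitted upward vs DMSO baseline. 5uM trimethyltin chloride as positive control.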

Measured: AC50

C#C[C@]1(O)CC[C@H]2[C@@H]3CCC4=CC(=O)CC[C@@H]4[C@H]3CC[C@@]21CC
not listed: [18] | [19]
inactive: all other assays above

CC(C)CCCCCCc1ccc(O)cc1
inactive: [1] | [2] | [3] | [4] | [5] | [6] | [7] | [8] | [9] | [10] | [11] | [12] | [13] | [14] | [15] | [18] | [16] | [17]
active: [2] 66.6 µM and 71.5 µM | [3] 71.2 µM | [4] 25.6 µM and 34.7 µM | [5] 39.9 µM | [6] 37.2 µM | [7] 46.2 µM and 41.7 µM

CCOC(=O)c1ccc(O)cc1
active: [11] 24.5 µM
not listed: [6] | [13] | [15] | [19]
inactive: all other assays above

CCCN(CCC)c1c([N+](=O)[O-])cc(C(F)(F)F)c(N)c1[N+](=O)[O-]
active: [1] 37.8 µM | [2] 44.7 µM | [3] 81.1 µM | [4] 20.7 µM | [5] 67.5 µM | [6] 21.4 µM | [7] 44.2 µM
not listed: [10] | [19]
inactive: all other assays above

CC(C)(c1ccc(O)cc1)c1ccc(O)cc1
inactive: [1] | [2] | [3] | [4] | [5] | [6] | [7] | [8] | [10] | [12] | [13] | [14] | [15] | [18] | [16]
active: [1] 85.6 µM | [4] 85.1 µM | [7] 75.9 µM | [8] 16.4 µM | [9] 36.5 µM and 64.9 µM and 25.3 µM | [10] 40 µM and 40.1 µM | [11] 46.9 µM and 47.9 µM and 37.4 µM | [12] 41.7 µM and 36.1 µM | [13] 40.5 µM and 37.7 µM | [14] 41.6 µM and 39.4 µM | [15] 44.3 µM and 36.4 µM | [18] 29.8 µM and 37.2 µM | [16] 35.2 µM | [17] 42 µM and 36.8 µM

CCOC(=O)NCCOc1ccc(Oc2ccccc2)cc1
active: [1] 38.1 µM
not listed: [15]
inactive: all other assays above

CC(=O)S[C@@H]1CC2=CC(=O)CC[C@]2(C)[C@H]2CC[C@@]3(C)[C@@H](CC[C@@]34CCC(=O)O4)[C@H]12
active: [1] 15.8 µM
inactive: [1] | [2] | [3] | [4] | [5] | [6] | [7] | [8] | [9] | [10] | [11] | [12] | [13] | [18] | [16] | [17]

C[C@]12CC[C@@H]3c4ccc(O)cc4C[C@@H](CCCCCCCCCS(=O)CCCC(F)(F)C(F)(F)F)[C@H]3[C@@H]1CC[C@@H]2O (some centres undefined)
not listed: [16] | [19]
inactive: all other assays above

CN(C)C(=O)Nc1ccc(Cl)c(Cl)c1
not listed: [10] | [12] | [19]
inactive: all other assays above

c1ccc(Nc2ccccc2)cc1
active: [8] 26.2 µM | [11] 36.6 µM | [12] 20.7 µM | [14] 10.2 µM
not listed: [3] | [10] | [13] | [19]
inactive: all other assays above

Oc1ccc(C(c2ccc(O)cc2)C(Cl)(Cl)Cl)cc1
active: [1] 72.9 µM and 69.1 µM | [2] 46.1 µM | [3] 72.1 µM and 74.2 µM | [4] 38.3 µM and 80.7 µM | [5] 80.8 µM and 85.1 µM | [6] 66.7 µM | [7] 64.5 µM and 82.7 µM | [9] 63.4 µM | [11] 138 µM | [12] 117 µM | [15] 86.3 µM | [17] 202 µM
inactive: [2] | [6] | [8] | [10] | [14] | [18] | [16]
